# According to the supplement of paper PMC10849652:
# Targets with a hit are over-represented here; the source holds about 7,900 in all. About 0.6% of all pairs of compound and target were hits. Values without a mark were called inactive.
# Legend:
# Test in all cases: log2 fold change, soluble protein after heating vs DMSO (PISA); higher = thermal stabilisation; K562 cells, 10 uM, 30 min; active = over 0.2 and 3.5 SD of the protein, either way, in both replicates (recomputed)
# saracatinib = compound: CN1CCN(CCOc2cc(OC3CCOCC3)c3c(Nc4c(Cl)ccc5c4OCO5)ncnc3c2)CC1 [saracatinib]
# Outline: (§1)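 K562 cells at 2×10^6 cells/mL were treated for 30 min with 10 μM compound, and aliquots were heated for 3 min over 48°C-58°C before pooling. Extraction used PBS with 0.5% NP-40 at 4°C, and soluble protein was the supernatant after 21,000xg for 90 min, measured by TMTpro 16plex LC-MS/MS with channel sums equalised. Thermal stability values, relative to control samples and from duplicates, are log2 fold changes.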
# sotrastaurin = compound: CN1CCN(c2nc(C3=C(c4c[nH]c5ccccc45)C(=O)NC3=O)c3ccccc3n2)CC1 [sotrastaurin]
# Outline: as §1
# alvocidib = compound: CN1CC[C@H](c2c(O)cc(O)c3c(=O)cc(-c4ccccc4Cl)oc23)[C@H](O)C1 [alvocidib]
# Outline: as §1
# Tubastatin A = compound: CN1CCc2c(c3ccccc3n2Cc2ccc(C(=O)NO)cc2)C1 [Tubastatin A]
# Outline: as §1
# [1] = compound: CNC(=O)C1=CC=CC=C1NC2=NC(=NC=C2Cl)NC3=C(C=C(C=C3)N4CCOCC4)OC
# Outline: as §1
# defactinib = compound: CNC(=O)c1ccc(Nc2ncc(C(F)(F)F)c(NCc3nccnc3N(C)S(C)(=O)=O)n2)cc1 [defactinib]
# Outline: as §1
# rucaparib = compound: CNCc1ccc(-c2[nH]c3cc(F)cc4c3c2CCNC4=O)cc1 [rucaparib]
# Outline: as §1
# [2] = compound: CNc1nc(-c2ccc3c(N)n[nH]c3c2)cc(N2C[C@@H](C(=O)NC3CCCCC3)CC[C@H]2C)n1
# Outline: as §1
# encorafenib = compound: COC(=O)N[C@@H](C)CNc1nccc(-c2cn(C(C)C)nc2-c2cc(Cl)cc(NS(C)(=O)=O)c2F)n1 [encorafenib]
# Outline: as §1
# [3] = compound: COC(=O)[C@H](CCSC)NC(=O)C1=C(C=C(C=C1)NC[C@H](CS)N)C2=CC=CC=C2
# Outline: as §1
# [4] = compound: COC1=CC=C(C=C1)CN2C=CC3=C2C=C(C=C3)C(=O)NO
# Outline: as §1
# filanesib = compound: CON(C)C(=O)N1N=C(c2cc(F)ccc2F)S[C@@]1(CCCN)c1ccccc1 [filanesib]
# Outline: as §1
# zotarolimus = compound: CO[C@H]1C[C@@H]2CC[C@@H](C)[C@@](O)(O2)C(=O)C(=O)N2CCCC[C@H]2C(=O)O[C@H]([C@H](C)C[C@@H]2CC[C@H](n3cnnn3)[C@H](OC)C2)CC(=O)[C@H](C)/C=C(\C)[C@@H](O)[C@@H](OC)C(=O)[C@H](C)C[C@H](C)/C=C/C=C/C=C/1C [zotarolimus]
# Outline: as §1
# idasanutlin = compound: COc1cc(C(=O)O)ccc1NC(=O)[C@@H]1N[C@@H](CC(C)(C)C)[C@](C#N)(c2ccc(Cl)cc2F)[C@H]1c1cccc(Cl)c1F [idasanutlin]
# Outline: as §1
# alisertib = compound: COc1cc(Nc2ncc3c(n2)-c2ccc(Cl)cc2C(c2c(F)cccc2OC)=NC3)ccc1C(=O)O [alisertib]
# Outline: as §1
# [5] = compound: COc1cc2nc(-c3cc(F)ccc3O)nc(N[C@@H]3CNC[C@H]3C(C)(C)O)c2cc1OC
# Outline: as §1
# gefitinib = compound: COc1cc2ncnc(Nc3ccc(F)c(Cl)c3)c2cc1OCCCN1CCOCC1 [gefitinib]
# Outline: as §1
# [6] = compound: COc1cccc2cc(-c3nc([C@H]4CC[C@H](C(=O)O)CC4)n4ncnc(N)c34)[nH]c12
# Outline: as §1
# lapatinib = compound: CS(=O)(=O)CCNCc1ccc(-c2ccc3ncnc(Nc4ccc(OCc5cccc(F)c5)c(Cl)c4)c3c2)o1 [lapatinib]
# Outline: as §1
# pictilisib = compound: CS(=O)(=O)N1CCN(Cc2cc3nc(-c4cccc5[nH]ncc45)nc(N4CCOCC4)c3s2)CC1 [pictilisib]
# Outline: as §1
# Sequence of UniProt Q96IZ7 (Q96IZ7 whole entry, looked up): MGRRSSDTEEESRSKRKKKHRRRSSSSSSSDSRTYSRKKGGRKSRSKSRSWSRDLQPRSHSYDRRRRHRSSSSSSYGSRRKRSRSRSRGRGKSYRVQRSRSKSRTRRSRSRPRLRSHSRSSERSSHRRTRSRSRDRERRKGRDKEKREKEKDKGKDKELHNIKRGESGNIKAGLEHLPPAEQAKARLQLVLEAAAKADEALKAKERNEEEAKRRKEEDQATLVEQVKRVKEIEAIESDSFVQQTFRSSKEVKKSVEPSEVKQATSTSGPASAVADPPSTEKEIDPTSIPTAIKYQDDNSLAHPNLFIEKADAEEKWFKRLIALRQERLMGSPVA
# Sequence of UniProt Q9BWF3 (Q9BWF3 whole entry, looked up): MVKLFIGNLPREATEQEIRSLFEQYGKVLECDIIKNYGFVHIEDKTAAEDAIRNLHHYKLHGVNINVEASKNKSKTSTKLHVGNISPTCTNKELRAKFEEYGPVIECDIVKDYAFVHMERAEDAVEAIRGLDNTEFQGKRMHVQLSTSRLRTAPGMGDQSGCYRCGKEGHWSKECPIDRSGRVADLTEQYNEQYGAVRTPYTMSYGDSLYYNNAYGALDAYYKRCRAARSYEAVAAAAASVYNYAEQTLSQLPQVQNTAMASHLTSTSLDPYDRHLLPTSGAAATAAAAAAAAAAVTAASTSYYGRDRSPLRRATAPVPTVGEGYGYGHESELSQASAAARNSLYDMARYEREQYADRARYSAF
# Sequence of UniProt Q15050 (Q15050 whole entry, looked up): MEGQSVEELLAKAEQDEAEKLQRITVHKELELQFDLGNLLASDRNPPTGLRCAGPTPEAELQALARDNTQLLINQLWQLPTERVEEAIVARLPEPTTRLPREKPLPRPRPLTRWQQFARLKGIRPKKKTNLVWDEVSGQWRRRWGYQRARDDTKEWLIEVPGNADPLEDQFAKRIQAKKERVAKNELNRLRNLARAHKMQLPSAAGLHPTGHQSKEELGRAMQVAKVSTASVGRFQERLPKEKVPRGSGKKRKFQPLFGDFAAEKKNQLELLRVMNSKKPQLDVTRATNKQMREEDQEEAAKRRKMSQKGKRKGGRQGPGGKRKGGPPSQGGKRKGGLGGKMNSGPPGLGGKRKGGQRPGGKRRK
# Sequence of UniProt O00584 (O00584 whole entry, looked up): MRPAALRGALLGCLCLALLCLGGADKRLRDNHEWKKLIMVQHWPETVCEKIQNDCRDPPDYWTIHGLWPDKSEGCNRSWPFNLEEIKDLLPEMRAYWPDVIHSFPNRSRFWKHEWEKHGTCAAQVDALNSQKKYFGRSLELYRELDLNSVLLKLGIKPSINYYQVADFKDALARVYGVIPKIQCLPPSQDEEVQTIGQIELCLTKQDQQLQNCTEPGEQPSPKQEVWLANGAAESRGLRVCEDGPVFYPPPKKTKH
# Sequence of UniProt P61586 (P61586 whole entry, looked up): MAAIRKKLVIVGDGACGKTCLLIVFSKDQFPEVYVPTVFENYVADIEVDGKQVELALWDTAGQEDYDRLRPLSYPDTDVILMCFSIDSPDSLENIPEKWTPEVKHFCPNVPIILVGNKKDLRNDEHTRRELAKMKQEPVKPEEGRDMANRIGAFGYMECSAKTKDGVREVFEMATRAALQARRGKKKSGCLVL
# Sequence of UniProt Q96T23 (Q96T23 whole entry, looked up): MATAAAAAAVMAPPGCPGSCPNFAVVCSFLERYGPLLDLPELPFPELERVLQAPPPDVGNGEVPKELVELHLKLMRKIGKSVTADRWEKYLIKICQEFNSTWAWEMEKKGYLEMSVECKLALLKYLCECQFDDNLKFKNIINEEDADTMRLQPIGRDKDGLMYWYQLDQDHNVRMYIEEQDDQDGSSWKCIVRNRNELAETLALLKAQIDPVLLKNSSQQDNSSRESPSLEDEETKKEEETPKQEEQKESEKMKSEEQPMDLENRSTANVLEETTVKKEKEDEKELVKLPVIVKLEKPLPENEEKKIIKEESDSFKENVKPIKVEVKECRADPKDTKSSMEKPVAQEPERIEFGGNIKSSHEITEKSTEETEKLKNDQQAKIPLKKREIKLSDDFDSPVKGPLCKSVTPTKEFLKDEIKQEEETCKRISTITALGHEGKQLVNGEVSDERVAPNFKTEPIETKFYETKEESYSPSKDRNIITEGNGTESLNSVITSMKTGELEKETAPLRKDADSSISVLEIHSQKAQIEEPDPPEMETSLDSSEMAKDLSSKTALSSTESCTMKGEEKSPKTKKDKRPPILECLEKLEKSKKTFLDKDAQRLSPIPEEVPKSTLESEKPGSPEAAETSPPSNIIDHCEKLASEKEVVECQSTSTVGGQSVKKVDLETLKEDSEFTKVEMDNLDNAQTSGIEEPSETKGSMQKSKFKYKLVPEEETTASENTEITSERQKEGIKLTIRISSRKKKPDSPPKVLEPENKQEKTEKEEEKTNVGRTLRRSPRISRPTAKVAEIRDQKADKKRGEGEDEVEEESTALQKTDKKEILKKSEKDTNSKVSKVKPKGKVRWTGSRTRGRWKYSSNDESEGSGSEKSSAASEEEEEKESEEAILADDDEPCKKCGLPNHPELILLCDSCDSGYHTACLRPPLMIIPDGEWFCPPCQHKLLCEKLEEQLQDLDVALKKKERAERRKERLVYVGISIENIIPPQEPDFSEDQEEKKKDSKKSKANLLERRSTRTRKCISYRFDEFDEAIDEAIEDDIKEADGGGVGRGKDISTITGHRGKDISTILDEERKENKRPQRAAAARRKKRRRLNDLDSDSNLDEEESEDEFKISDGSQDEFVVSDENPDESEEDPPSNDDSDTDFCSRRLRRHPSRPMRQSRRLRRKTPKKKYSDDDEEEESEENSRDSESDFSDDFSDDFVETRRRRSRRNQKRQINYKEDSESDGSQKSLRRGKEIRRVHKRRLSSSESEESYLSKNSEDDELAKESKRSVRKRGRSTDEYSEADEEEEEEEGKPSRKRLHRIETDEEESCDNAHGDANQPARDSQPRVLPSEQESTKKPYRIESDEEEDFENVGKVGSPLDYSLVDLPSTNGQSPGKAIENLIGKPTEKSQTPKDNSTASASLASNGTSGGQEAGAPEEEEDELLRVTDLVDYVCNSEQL
# Sequence of UniProt Q53H47 (Q53H47 whole entry, looked up): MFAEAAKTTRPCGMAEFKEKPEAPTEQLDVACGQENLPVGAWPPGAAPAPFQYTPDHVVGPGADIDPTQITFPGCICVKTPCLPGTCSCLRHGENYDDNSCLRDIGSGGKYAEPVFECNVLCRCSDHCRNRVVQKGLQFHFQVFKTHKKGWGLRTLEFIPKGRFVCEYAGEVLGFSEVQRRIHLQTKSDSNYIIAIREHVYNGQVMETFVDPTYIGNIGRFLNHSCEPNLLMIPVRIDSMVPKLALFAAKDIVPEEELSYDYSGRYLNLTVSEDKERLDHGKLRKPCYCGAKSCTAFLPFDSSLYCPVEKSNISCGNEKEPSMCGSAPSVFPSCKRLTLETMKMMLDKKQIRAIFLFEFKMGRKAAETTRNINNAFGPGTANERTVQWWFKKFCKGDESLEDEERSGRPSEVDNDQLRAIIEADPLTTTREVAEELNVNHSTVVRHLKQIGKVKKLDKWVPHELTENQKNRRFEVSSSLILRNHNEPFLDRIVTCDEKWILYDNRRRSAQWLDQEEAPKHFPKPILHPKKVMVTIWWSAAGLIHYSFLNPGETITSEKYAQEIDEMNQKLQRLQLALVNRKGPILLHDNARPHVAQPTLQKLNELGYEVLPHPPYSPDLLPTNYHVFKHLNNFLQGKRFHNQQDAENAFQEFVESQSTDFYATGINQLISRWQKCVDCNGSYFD
# Sequence of UniProt O14730 (O14730 whole entry, looked up): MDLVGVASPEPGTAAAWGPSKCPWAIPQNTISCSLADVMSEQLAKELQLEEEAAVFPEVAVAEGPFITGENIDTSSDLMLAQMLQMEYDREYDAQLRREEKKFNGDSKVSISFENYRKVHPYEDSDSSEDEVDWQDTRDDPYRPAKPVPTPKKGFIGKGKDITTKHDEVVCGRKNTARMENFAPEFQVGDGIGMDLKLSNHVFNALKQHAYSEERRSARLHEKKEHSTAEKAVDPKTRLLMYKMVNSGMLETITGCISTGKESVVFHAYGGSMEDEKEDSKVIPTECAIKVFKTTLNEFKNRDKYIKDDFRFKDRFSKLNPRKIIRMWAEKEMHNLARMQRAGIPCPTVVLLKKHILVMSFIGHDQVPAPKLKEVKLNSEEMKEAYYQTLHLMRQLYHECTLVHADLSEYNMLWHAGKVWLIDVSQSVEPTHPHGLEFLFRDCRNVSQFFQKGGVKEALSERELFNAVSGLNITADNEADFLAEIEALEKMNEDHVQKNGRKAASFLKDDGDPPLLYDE
# Sequence of UniProt Q7L4I2 (Q7L4I2 whole entry, looked up): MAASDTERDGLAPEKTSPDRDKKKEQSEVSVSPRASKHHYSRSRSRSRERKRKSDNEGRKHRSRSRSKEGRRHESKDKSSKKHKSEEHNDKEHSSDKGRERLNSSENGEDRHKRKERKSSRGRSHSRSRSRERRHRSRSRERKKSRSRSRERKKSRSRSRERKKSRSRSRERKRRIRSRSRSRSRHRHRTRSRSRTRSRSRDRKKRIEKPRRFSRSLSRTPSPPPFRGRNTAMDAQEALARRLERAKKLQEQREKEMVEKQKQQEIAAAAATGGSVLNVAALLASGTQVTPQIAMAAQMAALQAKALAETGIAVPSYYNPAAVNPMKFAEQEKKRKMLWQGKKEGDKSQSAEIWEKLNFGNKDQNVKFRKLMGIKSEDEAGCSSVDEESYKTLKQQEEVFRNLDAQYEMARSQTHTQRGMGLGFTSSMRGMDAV
# Sequence of UniProt O95059 (O95059 whole entry, looked up): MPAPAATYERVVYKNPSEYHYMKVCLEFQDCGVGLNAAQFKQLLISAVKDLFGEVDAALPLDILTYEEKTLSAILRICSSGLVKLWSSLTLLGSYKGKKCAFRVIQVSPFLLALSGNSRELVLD
# Sequence of UniProt P62070 (P62070 whole entry, looked up): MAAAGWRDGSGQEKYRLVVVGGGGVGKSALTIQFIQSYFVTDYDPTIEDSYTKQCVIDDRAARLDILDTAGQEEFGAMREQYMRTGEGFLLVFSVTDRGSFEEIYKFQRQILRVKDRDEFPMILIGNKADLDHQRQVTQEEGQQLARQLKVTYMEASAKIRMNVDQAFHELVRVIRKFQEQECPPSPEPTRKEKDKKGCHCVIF
Target,log2 fold change (saracatinib),log2 fold change (sotrastaurin),log2 fold change (alvocidib),log2 fold change (Tubastatin A),log2 fold change [1],log2 fold change (defactinib),log2 fold change (rucaparib),log2 fold change [2],log2 fold change (encorafenib),log2 fold change [3],log2 fold change [4],log2 fold change (filanesib),log2 fold change (zotarolimus),log2 fold change (idasanutlin),log2 fold change (alisertib),log2 fold change [5],log2 fold change (gefitinib),log2 fold change [6],log2 fold change (lapatinib),log2 fold change (pictilisib)
RABGAP1L isoform 3 (UniProt Q5R372),0.063,-0.042,-0.001,-0.059,0.018,-0.055,-0.05,-0.005,0.078,0.035,-0.108,-0.026,-0.006,-0.05,-0.008,-0.025,0.035,0.033,0.012,-0.066
RBM4 (UniProt Q9BWF3),0.024,-0.1,-0.037,0.017,-0.052,-0.055,0.157,-0.036,0.063,0.025,-0.071,0.065,0.035,0.051,0.038,-0.036,-0.04,-0.038,0.024,0.005
RRAS2 isoform 4 (UniProt P62070),0.069,0.075,0.024,0.014,-0.001,-0.016,0,0.05,-0.011,0.004,0.004,0.059,-0.025,0.016,-0.099,0.075,0.061,0.093,0.017,0.05
RSRC2 (UniProt Q7L4I2),0.015,0.049,0.055,-0.055,-0.125,-0.048,-0.004,-0.016,-0.005,0.024,0.033,0.066,-0.002,0.048,-0.102,0.034,0.005,0.022,-0.021,0.011
SENP6 (UniProt Q9GZR1),0.028,-0.008,-0.062,0.063,-0.018,-0.131,0.003,-0.034,0.016,0,0.029,0.115,-0.077,0.088,-0.016,0.016,0.028,0.039,0.066,0.076
SLC19A1 (UniProt P41440),0.012,-0.173,0.06,-0.021,-0.035,-0.061,-0.179,-0.048,0.041,-0.003,0.047,-0.164,-0.106,0.023,-0.034,0.003,0,0.086,-0.066,-0.026
RAC3 (UniProt P60763),0.036,0.11,-0.042,-0.081,-0.064,0.011,-0.134,0.085,-0.07,0.027,0.025,0.031,0.125,0.017,-0.038,-0.067,0.017,0.026,0.061,0.071
RPS21 (UniProt P63220),-0.017,0.005,0.104,0.246,0.039,0.052,-0.039,-0.001,0.021,0.027,-0.033,0.086,-0.021,0.031,-0.069,0.04,0.002,-0.022,-0.027,-0.01
RSRC1 (UniProt Q96IZ7),0.04,0.042,-0.027,0.018,-0.215 (active),-0.018,-0.04,-0.004,0.023,0.052,0.136,-0.003,0.033,-0.004,-0.084,-0.024,0.024,0.001,0.041,0.101
RHOA (UniProt P61586),0.079,-0.025,0.018,-0.025,-0.029,0,0.074,0.012,-0.126,0.08,0.284 (active),-0.012,-0.054,0.1,-0.085,-0.118,0.036,-0.012,0.036,-0.178
RIOK3 (UniProt O14730),0.029,-0.006,-0.002,0.012,-0.029,-0.01,-0.132,-0.039,-0.02,-0.002,-0.039,-0.049,-0.019,0.052,-0.029,-0.009,0.007,0.01,0.003,0.095
SETMAR (UniProt Q53H47),-0.007,-0.132,-0.029,-0.402,0.006,-0.026,-0.004,0.005,0.198,-0.084,-0.135,-0.065,0.048,-0.037,0.014,-0.002,-0.044,0.004,0.018,-0.009
RPP14 (UniProt O95059),0.064,-0.01,0.007,0.059,-0.039,0.012,0.004,-0.029,0.046,-0.034,-0.006,0.046,0.004,-0.038,-0.051,-0.053,-0.022,0.047,0.042,-0.19
RNASET2 (UniProt O00584),0.009,0.01,0.077,0.003,-0.031,-0.004,-0.163,-0.067,0.015,-0.002,0.012,-0.155,-0.013,-0.021,-0.046,-0.097,-0.081,0.035,-0.028,0.024
RSF1 (UniProt Q96T23),0,-0.209,-0.188,0.181,0.035,-0.407 (active),0.026,0.048,0.029,-0.086,0.267,-0.078,0.023,-0.147,-0.067,-0.018,0.037,-0.17,0.004,0.114
RRS1 (UniProt Q15050),-0.079,-0.001,0.302,0.071,0.009,0.688,0.488,0.109,0.166,0.047,-0.111,0.593,0.033,0.262,-0.171,0.01,0.005,-0.169,0.137,-0.096
